# Data: PubChem BioAssay (Tox21)
# Several values for one entry are separate records, joined by “and”; a condition that tells them apart may be missing. Equal values may be shown once. Records with an inconclusive call do not appear. A call without a number means that no potency is given here. More than one record can exist for a structure, and the calls need not agree. Activity calls are given as the source filed them. Unless noted, the call rests on the fitted dose curve; in most records, active means well fitted curve in the direction sought with a large enough effect in the repeat runs; inconclusive means weak or mixed curves; inactive means no such curve, though single readings can be large; an effect the other way counts as inactive or inconclusive.
# Legend:
# [1] = biological target: Luciferin 4-monooxygenase (Photinus pyralis) (UniProt P08659); assay: qHTS assay to identify small molecule inhibitors of firefly luciferase (AID 1224835); further: nearly all actives have a fitted effect of over 25% in size; further: potency means the concentration at half of the fitted maximal effect; conditions: purified P. pyralis luciferase, luminescence inhibition; series mostly up to 115 µM
# Outline: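 Inhibition of purified Photinus luciferase is measured by luminescence. Substrate levels (D-luciferin, ATP) sit at their KM values. Each compound is tested in a concentration series.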
# [2] = qHTS assay to identify small molecule agonists of the constitutive androstane receptor (CAR) signaling pathway - cell viability counter screen (AID 1224836); conditions: HepG2-CYP2B6-hCAR viability, CellTiter-Fluor, 23 h, PK11195 added to every well; series mostly up to 92.4 µM; further: nearly all actives have a fitted effect of over 45% in size; further: potency means the concentration at half of the fitted maximal effect
# Outline: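 HepG2-CYP2B6-hCAR, 2500 cells/well, 4 h pre-incubation; cpd 15 conc + PK11195 0.75 uM final; 23 h, 37 C/5% CO2; CellTiter-Fluor, fluorescence.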
# [3] = qHTS assay to identify small molecule antagonists of the constitutive androstane receptor (CAR) signaling pathway - cell viability counter screen (AID 1224837); conditions: HepG2-CYP2B6-hCAR viability, CellTiter-Fluor, 23 h, co-treated with 50 nM CITCO; series mostly up to 92.4 µM; further: nearly all actives have a fitted effect of over 45% in size; further: potency means the concentration at half of the fitted maximal effect
# Outline: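 HepG2 cells stably expressing hCAR and a CYP2B6-2.2kb reporter were plated and pre-incubated 4 hr at 37 C/5% CO2, then given compounds at 15 concentrations plus 50 nM CITCO (final). After 23 hr, viability was read by CellTiter-Fluor fluorescence.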
# [4] = biological target: Nuclear receptor subfamily 1 group I member 3 (Homo sapiens) (UniProt Q14994); assay: qHTS assay to identify small molecule antagonists of the constitutive androstane receptor (CAR) signaling pathway (AID 1224838); conditions: HepG2-CYP2B6-hCAR luciferase, CITCO-stimulated, 24 h; series mostly up to 92.4 µM; further: nearly all actives have a fitted effect of over 40% in size; further: potency means the concentration at half of the fitted maximal effect
# Outline: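 HepG2 cells stably co-transfected with hCAR and a CYP2B6-2.2kb luciferase reporter were seeded 4 h before compound addition at 15 concentrations. Cells were stimulated with 50 nM CITCO (final) for 24 h at 37 C; luciferase luminescence was then read.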
# [5] = biological target: Nuclear receptor subfamily 1 group I member 3 (Homo sapiens) (UniProt Q14994); assay: qHTS assay to identify small molecule agonists of the constitutive androstane receptor (CAR) signaling pathway (AID 1224839); conditions: HepG2 hCAR CYP2B6-luciferase, agonist mode, 24 h; series mostly up to 92.4 µM; further: nearly all actives have a fitted effect of over 15% in size; further: potency means the concentration at half of the fitted maximal effect;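 on activation: HepG2 cells stably carrying human CAR and a CYP2B6 luciferase reporter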
# Outline: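 HepG2-CYP2B6-hCAR cells, 2500/well, 4 h pre-incubation; compounds 15 conc.; PK11195 0.75 uM final; 24 h, 37 C/5% CO2; ONE-Glo luciferase read.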
# [6] = qHTS assay to identify small molecule antagonists of the estrogen related receptor signaling pathway with the pleiotropic PPARgamma coactivator (PGC) from Tox21 10K library - cell viability counter screen (AID 1224840; active means well fitted cell-killing curve with a large enough effect in the repeat runs, not every such curve was filed as active; further: nearly all actives have a fitted effect of over 40% in size; further: potency means the concentration at half of the fitted maximal effect); conditions: PGC/ERR reporter cells viability, CellTiter-Fluor, 17.5 h; series mostly up to 92.4 µM
# Outline: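 PGC/ERR cells were seeded at 2,000 cells/well and left 6 hours at 37 C/5% CO2 before pin-tool addition of compounds in DMSO. After 17.5 hours at 37 C, CellTiter-Fluor was added and fluorescence read 30 minutes later.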
# [7] = qHTS assay to identify small molecule agonists of the hypoxia (HIF-1) signaling pathway - cell viability counter screen (AID 1224844; calls by dose curve; further: nearly all actives have a fitted effect of over 50% in size; further: potency means the concentration at half of the fitted maximal effect); conditions: HRE-bla ME-180 viability, CellTiter-Glo luminescence, 17 h; series mostly up to 76.8 µM
# Outline: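 HRE-bla ME-180 cells in medium with 0.5% dialyzed FBS were preincubated 5 hrs at 37C, exposed to compounds for 17 hrs, then viability was read as CellTiter-Glo luminescence after 30 min at room temperature, in the reporter wells.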
# [8] = qHTS assay to identify small molecule agonists of H2AX (AID 1224845; active means well fitted activation curve with a large enough effect in the signal ratio in the repeat runs, not every such curve was filed as active; the % refers to the signal ratio; further: potency means the concentration at half of the fitted maximal effect); conditions: CHO-K1 phospho-H2AX Ser139 HTRF, 3 h; series mostly up to 154 µM
# Outline: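 Phospho-H2AX Ser139 measured by HTRF (ex 320 nm; em 665 and 620 nm) after 24 hr antibody incubation. Compounds, 15 concentrations, 0.76% DMSO, were applied to CHO-K1 cells for 3hr at 37C before lysis.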
# [9] = qHTS assay to identify small molecule antagonists of the estrogen related receptor signaling pathway with the pleiotropic PPARgamma coactivator (PGC) from Tox21 10K library (AID 1224841; call rule not given here; further: actives are mostly falling curves and most rising ones were filed inactive; nearly all actives have a fitted effect of over 50% in size); conditions: PGC/ERR reporter cell line, ONE-Glo luciferase, 18 h; series mostly up to 92.4 µM
# Outline: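 PGC/ERR reporter cells were seeded at 2,000 cells/well and held 6 hours at 37 C/5% CO2 before pin-tool addition of compounds in DMSO. After 18 hours at 37 C, One-Glo was added and luminescence read after 30 minutes at room temperature.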
# [10] = qHTS assay to identify small molecule agonists of the estrogen related receptor signaling pathway with the pleiotropic PPARgamma coactivator (PGC) from Tox21 10K library (AID 1224842); conditions: PGC/ERR reporter cell line, luciferase ONE-Glo, 18 h; series mostly up to 92.4 µM; further: nearly all actives have a fitted effect of over 15% in size
# Outline: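 Luminescence from One-Glo (30 min, room temperature) measured after PGC/ERR cells had 18 h at 37 C with pinned compound (23 nL in DMSO). Cells had been seeded at 2,000 per well and pre-incubated 6 h.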
# Chain of Luciferin 4-monooxygenase (Photinus pyralis) (P08659 whole entry, looked up): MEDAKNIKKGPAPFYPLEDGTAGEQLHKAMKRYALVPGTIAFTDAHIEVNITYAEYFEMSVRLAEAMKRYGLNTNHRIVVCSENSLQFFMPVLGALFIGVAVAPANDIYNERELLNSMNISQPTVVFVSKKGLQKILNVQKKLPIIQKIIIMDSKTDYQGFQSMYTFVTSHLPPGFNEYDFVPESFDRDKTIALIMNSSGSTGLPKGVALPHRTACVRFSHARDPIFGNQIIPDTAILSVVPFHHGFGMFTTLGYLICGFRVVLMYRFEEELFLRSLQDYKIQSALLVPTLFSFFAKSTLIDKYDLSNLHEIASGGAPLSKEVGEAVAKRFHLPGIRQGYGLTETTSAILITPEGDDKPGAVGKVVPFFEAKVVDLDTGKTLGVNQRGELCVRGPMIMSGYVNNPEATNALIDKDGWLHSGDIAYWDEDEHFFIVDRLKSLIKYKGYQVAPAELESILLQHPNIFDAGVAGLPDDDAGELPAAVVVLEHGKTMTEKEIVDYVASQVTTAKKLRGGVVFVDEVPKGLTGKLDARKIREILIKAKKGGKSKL
# Chain of Nuclear receptor subfamily 1 group I member 3 (Homo sapiens) (Q14994 whole entry, looked up): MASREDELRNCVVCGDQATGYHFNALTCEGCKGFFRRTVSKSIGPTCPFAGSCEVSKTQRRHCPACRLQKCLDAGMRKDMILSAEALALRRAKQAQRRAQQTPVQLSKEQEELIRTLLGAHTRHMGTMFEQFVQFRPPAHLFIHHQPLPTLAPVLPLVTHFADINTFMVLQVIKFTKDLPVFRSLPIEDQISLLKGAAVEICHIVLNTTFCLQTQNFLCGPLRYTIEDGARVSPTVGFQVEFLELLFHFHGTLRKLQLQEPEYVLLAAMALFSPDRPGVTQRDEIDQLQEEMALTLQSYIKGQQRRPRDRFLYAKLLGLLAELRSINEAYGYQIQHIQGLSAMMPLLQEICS
SMILES,Potency [1],Potency [2],Potency [3],Potency [4],Potency [5],Potency [6],Potency [7],Potency [8],Potency [9],Potency [10]
Oc1ccccc1-c1ccccc1,inactive,inactive,inactive,inactive,inactive and 35.2 µM (active),inactive,inactive,inactive,–,–
O=P1(N(CCCl)CCCl)NCCCO1 (configuration not stated),inactive,inactive,inactive,inactive,inactive,–,inactive,inactive,inactive,inactive
CCCn1cc[n+](C)c1,inactive,inactive,inactive,–,–,inactive,inactive,inactive,–,–
Nc1ccc(-c2ccc(N)c(Cl)c2)cc1Cl,35.8 µM (active) and 33.2 µM (active) and 12.6 µM (active),inactive,inactive,–,–,inactive and 27.3 µM (active),inactive,–,–,–
Cc1cc(Cl)ccc1OCC(=O)O,inactive,inactive,inactive,inactive,inactive,–,inactive,inactive,–,–
CCC(=O)C(CC(C)N(C)C)(c1ccccc1)c1ccccc1 (configuration not stated),–,inactive,inactive,inactive,inactive,inactive,inactive,inactive,–,–
CCCCn1cc[n+](C)c1,–,inactive,inactive,–,–,–,inactive,inactive,–,–
O=C(O)c1ccccc1O,–,inactive,inactive,inactive,inactive,inactive,inactive,inactive,–,–
CCCC[n+]1ccc(C)cc1,20.3 µM (active) and inactive,inactive,inactive,–,–,–,inactive and 38.7 µM (active),inactive,–,–
CCCCCCCCCCCCn1cc[n+](C)c1,inactive,–,–,–,–,–,–,inactive,–,–
CCCCCCCCCCCCOS(=O)(=O)O,–,inactive,inactive,–,–,–,48.3 µM (active) and inactive,inactive,–,–
CC[n+]1ccccc1,inactive,inactive,inactive,–,–,–,inactive,inactive,–,–
O=[N+]([O-])O,–,inactive,inactive,–,–,–,inactive,inactive,–,–
CCC[N+]1(C)CCCCC1,inactive,inactive,inactive,–,–,–,inactive,inactive,–,–
O=C(O)CC(O)(CC(=O)O)C(=O)O,inactive,inactive,inactive,–,–,–,inactive,inactive,–,–
Nc1ccccc1,–,inactive,inactive,–,–,inactive,inactive,inactive,–,–
O=C(O)COc1ccc(Cl)cc1Cl,inactive,inactive,inactive,–,–,–,inactive,inactive,–,–
C[N+](C)(C)Cc1ccccc1,inactive,inactive,inactive,–,–,–,inactive,inactive,–,–
CCC[N+]1(C)CCCC1,inactive,inactive,inactive,–,–,–,inactive,inactive,–,–

SMILES,Potency [1],Potency [2],Potency [3],Potency [4],Potency [5],Potency [6],Potency [7],Potency [8],Potency [9],Potency [10]
CCCCCC[n+]1ccccc1,inactive,inactive,inactive,–,–,–,inactive,inactive,–,–
CC[N+]1(C)CCCC1,inactive,inactive,inactive,–,–,–,inactive,inactive,–,–
O=S(=O)(O)O,–,inactive,inactive,–,–,–,inactive,inactive,–,–
N#CS,–,inactive,inactive,–,–,–,inactive,inactive,–,–
COc1ccc(N)cc1,inactive,inactive,inactive,–,–,–,inactive,99.1 µM (active) and 89.8 µM (active),–,–
CCCCCCCCCCCC(=O)O,40 µM (active) and 57.6 µM (active) and 71 µM (active),inactive,inactive,–,–,–,inactive,inactive,–,–
C=CCOC(Cn1ccnc1)c1ccc(Cl)cc1Cl (configuration not stated),inactive,–,61.1 µM (active),38.7 µM (active) and 48.6 µM (active) and inactive,–,–,39 µM (active) and inactive,–,–,–
CCCCCCCCCCCCCC[P+](CCCCCC)(CCCCCC)CCCCCC,inactive,7.73 µM (active) and 9.77 µM (active),12.2 µM (active) and 13.8 µM (active),–,–,–,11 µM (active) and 17.5 µM (active) and inactive,inactive,–,–
CCCCCCCCCCn1cc[n+](C)c1,inactive,–,inactive,–,–,inactive,inactive,inactive,–,–
CC(Cl)(Cl)C(=O)O,inactive,inactive,inactive,–,–,–,inactive,inactive,–,–
CCCCCCCCCCCCCCCCn1cc[n+](C)c1,81.4 µM (active) and inactive,–,–,inactive and 30.9 µM (active) and 27.4 µM (active),–,–,inactive and 49.4 µM (active) and 31 µM (active),inactive,–,–
CNC,inactive,inactive,inactive,–,–,–,inactive,inactive,–,–
CC[N+](CC)(CC)CC,–,inactive,inactive,inactive,inactive,inactive,inactive,inactive,–,–
CCCCCCCCn1cc[n+](C)c1,inactive,–,–,–,–,inactive,inactive,inactive,–,–
CCCC[n+]1cccc(C)c1,inactive,inactive,inactive,–,–,–,inactive,inactive,–,–
Oc1cccc2cccnc12,–,–,–,1.38 µM (active) and 770 nM (active) and inactive,–,–,1.1 µM (active) and inactive,1.43 µM (active) and 3.02 µM (active) and inactive,–,–
CCCC[n+]1ccccc1C,inactive,inactive,inactive,–,–,–,inactive,inactive,–,–
COP(=O)(OC)OC=C(Cl)Cl,inactive,inactive,inactive,–,–,–,inactive,inactive,–,–
CC(=O)O,–,inactive,inactive,–,–,–,inactive,inactive,–,–
